Each structure is given as a SMILES string. In all, about 110,000 compounds were measured (“z-score”: median about -0.1, highest 2% from about 2 on). The list comes from a sample in which the highest values are over-represented; it also holds similar structures and randomly drawn compounds. Activity calls are given as the source filed them.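 The calls were made as follows: active = z-score in the third read window above 3 or below -3; inactive = the rest.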

For the assay, the target named is Metabotropic glutamate receptor 8 (Rattus norvegicus) (UniProt P70579). As to the kind of experiment: rat mGluR8 modulators via GIRK flux, primary screen, cell-based, thallium flux, HTS (AID 488969). The following applies: HEK293 rat mGluR8, GIRK (G protein-gated inwardly rectifying potassium channel) thallium flux, FluoZin2; at 10 µM; stronger effect = higher value; submaximal glutamate (EC20) added with thallium.
Sequence of Metabotropic glutamate receptor 8 (Rattus norvegicus) (P70579 whole entry, looked up): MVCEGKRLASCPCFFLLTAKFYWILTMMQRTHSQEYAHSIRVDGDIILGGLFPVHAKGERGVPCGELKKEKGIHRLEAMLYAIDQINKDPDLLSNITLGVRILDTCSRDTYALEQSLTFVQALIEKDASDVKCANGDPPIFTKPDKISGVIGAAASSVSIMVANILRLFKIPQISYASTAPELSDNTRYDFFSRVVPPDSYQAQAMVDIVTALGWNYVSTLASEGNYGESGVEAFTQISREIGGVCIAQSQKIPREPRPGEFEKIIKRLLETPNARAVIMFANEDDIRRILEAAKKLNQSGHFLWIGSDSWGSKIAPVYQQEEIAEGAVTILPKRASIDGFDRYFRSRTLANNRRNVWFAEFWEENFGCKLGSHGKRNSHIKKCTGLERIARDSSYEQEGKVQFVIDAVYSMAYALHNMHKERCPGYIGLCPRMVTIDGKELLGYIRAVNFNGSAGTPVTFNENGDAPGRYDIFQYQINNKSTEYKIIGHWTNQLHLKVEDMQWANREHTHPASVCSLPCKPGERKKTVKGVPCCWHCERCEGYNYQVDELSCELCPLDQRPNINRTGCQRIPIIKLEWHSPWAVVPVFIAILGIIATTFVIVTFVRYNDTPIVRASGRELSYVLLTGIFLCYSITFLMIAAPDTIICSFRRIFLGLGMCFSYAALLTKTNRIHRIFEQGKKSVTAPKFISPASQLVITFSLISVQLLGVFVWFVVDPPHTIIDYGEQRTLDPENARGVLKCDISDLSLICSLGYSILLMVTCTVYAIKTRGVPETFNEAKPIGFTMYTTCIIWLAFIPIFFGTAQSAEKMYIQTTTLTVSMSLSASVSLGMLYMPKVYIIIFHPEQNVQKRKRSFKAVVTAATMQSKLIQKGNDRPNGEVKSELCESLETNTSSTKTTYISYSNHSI
`c1ccc(-c2oc3ncnc(NCCN4CCOCC4)c3c2-c2ccccc2)cc1` came in with a z-score of -0.115.

For `O=C1CC(c2ccc(S(=O)(=O)NCCOc3ccccc3)cc2)CN1` (configuration not stated), the z-score came to 0.129.

As to `CCc1ccc(/C=C/C(=O)c2ccc(N3CCOCC3)cc2)cc1`, the z-score was 0.286.

Regarding `O=C(CNC(=O)c1ccccc1F)NCCOc1cccc(Cl)c1Cl`, the z-score is -0.0129.

Turning to `CCOC(=O)C1=C(NC(=S)NC(=O)c2ccccc2)c2ccccc2CC1C(C)C` (configuration not stated), the z-score was 3.46 (active).

Compound `O=C(O)c1ccc(CNCc2c(Cl)cccc2Cl)cc1` yielded a z-score of 0.0291.

In turn, `Cc1cc(=O)[nH]c(SCC(=O)C23CC4CC(CC(C4)C2)C3)c1C#N` yielded a z-score of -0.0485.

In turn, `COc1ccc2nc(NC(=O)CN3CCN(C)CC3)sc2c1` came in with a z-score of 0.194.

`CC(C)OC(=O)c1c(N)sc2c1CCCC2` displayed a z-score of 2.03.

`O=C(NC1CCCCCC1)c1cccc(N2CCCC2=O)c1` showed a z-score of -0.399.

The compound `CCCn1c(C)cc(/C=C(\C#N)C(=O)OCC(=O)Nc2cc(OC)c(OC)c(OC)c2)c1C` came in with a z-score of -0.21.

The compound `Cc1cccc(NC(=O)COC(=O)c2ccc3c(=O)n4c(nc3c2)CCC4)c1` gave a z-score of 2.19.

Regarding `CCCN(CCC)S(=O)(=O)c1ccc(C(=O)Nc2nnc(-c3cccc(OC)c3)o2)cc1`, the z-score is 3.65 (active).

`CC(=O)N1CCCc2ccccc21` registered a z-score of 0.0326.

With `Cc1nc2ccc(NS(=O)(=O)c3ccc4c(c3)OCCO4)cc2s1`, the z-score is 3.48 (active).

On to `CS(=O)(=O)N(CC(=O)Nc1ccc(F)c(F)c1)c1cccc([N+](=O)[O-])c1`, for which the z-score worked out at 0.348.

Consider `COc1ccc(Cc2c(N)nc(N)nc2N)cc1`, for which the z-score came out at -0.264.

Consider `COc1nc(NCc2ccco2)nc(NC2CCCCC2)n1`, for which the z-score is -0.224.

`O=C(CCCN1C(=O)c2ccccc2C1=O)OC1CSCC1NC(=O)c1ccccc1` (configuration not stated) gave a z-score of -0.17.

Take `CCNC(=S)NS(=O)(=O)c1ccccc1`: the z-score is -0.195.

Regarding `COCCCn1c(=N)c(C(=O)NCc2ccc3c(c2)OCO3)cc2c(=O)n3ccccc3nc21`, the z-score was -0.494.

For `C=C(C)CNC(=S)N/N=C(\C)c1ccc(Cl)s1`, the z-score is 2.26.

`COc1ccc(NC(=O)CSc2nc3ccccc3c(=O)n2Cc2cccs2)c(OC)c1` yielded a z-score of 0.00897.

Regarding `Cc1cc(C)cc(OCCCCCNCCO)c1`, the z-score is -0.911.

For the compound `CC(C)(C)C1CCc2c(sc(NC(=O)c3ccco3)c2C(N)=O)C1` (configuration not stated), the z-score came to 0.458.

`O=C(NNS(=O)(=O)c1ccc(F)c(Cl)c1)c1cccc(S(=O)(=O)N2CCOCC2)c1` yielded a z-score of -0.0447.

Consider `Cc1nc(=S)c2ccccc2[nH]1`, for which the z-score was 1.49.

Consider `CCCCOC(=O)CSc1n[nH]c(=O)[nH]c1=O`, for which the z-score is -0.957.

`CCOC(=O)c1c(NC(=O)c2ccc(C)cc2)sc2c1CC(C)(C)OC2` yielded a z-score of -0.222.

`CCc1ccc2nc(N3C(=O)c4oc5ccccc5c(=O)c4C3c3ccc(OC)c(OC)c3)sc2c1` (configuration not stated) showed a z-score of -0.133.

Turning to `CCOC(=O)c1ccccc1NC(=O)COC`, the z-score came out at -0.129.

Regarding `Cc1ccc(-n2c(CSc3nc(C)cc(C)n3)nnc2SCC(=O)NCc2ccco2)cc1`, the z-score was 8.78 (active).

Turning to `O=C(NC(=S)Nc1ccc(Cl)cn1)c1cccs1`, the z-score is 10.3 (active).

As for `Cc1ccc2c(c1)c1c(n2CC(O)Cn2nc(C)c(Br)c2C)CCCC1` (configuration not stated), the z-score was 0.191.

`Cc1ccc(-c2n[nH]c(=S)n2/N=C\c2ccco2)cc1` displayed a z-score of -0.16.

Turning to `Cc1ccc2c(CC(=O)NNC(=O)c3ccccc3)coc2c1`, the z-score is -0.29.

Turning to `c1ccc(CN2CCOCC2)cc1`, the z-score was 0.378.

In turn, `COC(=O)c1ccc(C(=O)OC)c(NC(=O)CCc2ccc(C)o2)c1` yielded a z-score of -0.67.

On to `CCOc1ccc(NC(=O)CCCN2C(=S)NC(C)(C)CC2C)cc1` (configuration not stated), for which the z-score was found to be -0.466.

In turn, `CC(=O)Nc1ccc(SCC(=O)Nc2ccccc2-c2ccccc2)cc1` yielded a z-score of -0.153.

Compound `COc1ccc(NC(=O)C(=O)NCCC2=CCCCC2)c(OC)c1` came in with a z-score of -0.33.

In turn, `O=C(Cn1c(CC(=O)N2CCOCC2)nc2ccccc21)Nc1ccc2c(c1)OC(F)(F)O2` yielded a z-score of 1.15.

Compound `CCOC(=O)CSc1nnc(CNc2cccc(Cl)c2)n1C` displayed a z-score of 1.12.

`CCc1nc(SCc2nnc(-c3ccc(C)cc3)o2)c2c(C)c(C)sc2n1`: the z-score is 2.26.

On to `CC(=O)N(C)c1nnc(-c2ccccn2)s1`, for which the z-score stood at -0.0164.

`COCCN=C1Sc2nc3c(C)cccc3cc2CN1Cc1ccco1` registered a z-score of 0.0241.

For the compound `CC1(C)CC(=O)c2cn3nc(C(F)(F)F)nc3nc2C1`, the z-score was -0.129.

Consider `CCCNC(=O)Cc1c(OC)ccc2cc(Br)ccc12`, for which the z-score was 0.421.

`COCCN(CCOC)C(=O)CC(=O)N(CCOC)CCOC` yielded a z-score of 0.0459.

As for `Cc1nnc(NC(=O)CCC(=O)NCc2cccs2)s1`, the z-score was -0.0957.

In the case of `O=C1c2ccccc2NC(c2ccc(-c3ccc(Br)cc3)o2)N1O` (configuration not stated), the z-score was 3.36 (active).

Compound `CCn1c(SCc2ccccc2Cl)nc2ccccc21` yielded a z-score of 0.866.

On to `CCN(CC)C(=O)/C(=C\c1cccc([N+](=O)[O-])c1)NC(=O)c1ccco1`, for which the z-score was -0.281.

`CCCCN(C)C(=S)Nc1ccc(Oc2ccccc2)cc1`: the z-score was 1.42.

In the case of `O=C(NC(=S)Nc1nc2c(s1)CCCC2)c1ccc(C(=O)c2ccccc2)cc1`, the z-score was 2.41.

Regarding `O=C(N/N=C/c1cccn1-c1ccc([N+](=O)[O-])cc1)C(O)c1ccccc1` (configuration not stated), the z-score turned out to be 0.181.

With `CC(C)CCNC(=O)c1ccc(CSCc2cccc(F)c2)o1`, the z-score is -3.86 (active).

Compound `Cc1cccc(N(C(=O)c2sc(C)nc2C)C(C(=O)NCc2ccco2)c2ccccc2)c1` (configuration not stated) returned a z-score of -1.18.

On to `CCn1c(SCC(=O)NCCc2ccc(Cl)cc2)nnc1-c1cccs1`, for which the z-score is -0.84.

With `CCCC(=O)NC(=S)Nc1ccccc1C(=O)OC`, the z-score stood at 0.0764.

For the compound `O=C(NC1CCCCC1)C(c1ccc(O)cc1)N(CC1CCCO1)C(=O)C1COc2ccccc2O1` (configuration not stated), the z-score was 0.338.

On to `C=CCn1c(-c2ccccc2)c[nH]c1=S`, for which the z-score stood at 0.229.

As for `COc1ccc(CCN2C(=O)CCC2(C)C(=O)NCc2cccnc2)cc1OC` (configuration not stated), the z-score came to -0.282.

With `COc1ccc(-c2nnc(SCC(=O)Nc3ccc4c(c3)OCCO4)n2N)cc1OC`, the z-score was -0.393.

Regarding `O=C(CCSc1ccccc1)Nc1nccs1`, the z-score came to 0.115.

Regarding `O=C(NC(=S)NNC(=O)c1cccs1)c1ccco1`, the z-score is 1.08.

`Cc1cc(C)c2c(N)c(C(=O)c3cccc(Cl)c3)sc2n1` had a z-score of -0.231.

For `O=C(COc1ccccc1)NC1=NCCS1`, the z-score is -0.0489.

As to `Cc1ccc(OCC(=O)N/N=C\c2ccc(-c3cccc(C(=O)O)c3)o2)c(C)c1`, the z-score is 3.24 (active).

For the compound `COC(=O)Nc1sc(C(=O)N(C)C)c(C)c1C(=O)OC`, the z-score is 0.175.

Compound `NC(=O)c1ccc(F)cc1` showed a z-score of 0.635.

Compound `Cc1ccccc1OCc1nnc(SCC(=O)N2CCc3ccccc32)n1C` displayed a z-score of -0.183.

`O=C(N/N=C/c1ccc(-c2ccccc2[N+](=O)[O-])o1)c1cncc(Br)c1` gave a z-score of -1.68.

`Cc1cc(C2=NNC(=NCc3ccccc3)SC2)c(C)n1-c1c(C)n(C)n(-c2ccccc2)c1=O` showed a z-score of -0.278.

For `COc1ccc(CCNC(=O)Cn2nnc(-c3ccccc3F)n2)cc1OC`, the z-score was 0.148.

`Cc1ccc(CNC(=O)c2cc3c(C)nc4ccccc4c3o2)cc1`: the z-score is 0.19.

Consider `CN(C)CCCN1C(=O)C(=O)/C(=C(/O)c2ccncc2)C1c1cccc(Br)c1` (configuration not stated), for which the z-score came out at -0.318.

For the compound `COc1cc(CC(=O)Nc2ccc3nc(C)sc3c2)cc(OC)c1OC`, the z-score stood at -0.158.

In turn, `CCC(C)N=CC1=C(O)CC(c2ccccc2)CC1=O` (configuration not stated) showed a z-score of 2.05.

In turn, `CCc1ccc(NC(=O)CCn2c(=O)oc3ccccc32)cc1` gave a z-score of 0.0251.

For `COc1nc(NCCc2ccc(OC)c(OC)c2)nc(OC)n1`, the z-score came to -0.163.

`CCn1c(SCc2nc(-c3ccccc3)no2)nc2ccccc21`: the z-score is 3.16 (active).

`N#C/C(=C\c1ccco1)C(=O)NCC1CCCO1` (configuration not stated): the z-score was -0.0138.

Turning to `CC1(C)Cc2c(sc3[nH]c(=S)n(Cc4ccccc4)c(=O)c23)CO1`, the z-score was 14.5 (active).

For `CCCCNC(=S)Nc1cc([N+](=O)[O-])ccc1C`, the z-score came out at 0.706.

In the case of `CCCCn1c(SCC(=O)Nc2ccc(OC)cc2)nc2ccc(N3CCOCC3)cc2c1=O`, the z-score was 4.35 (active).

In turn, `COc1ccc(CSc2cccc3cccnc23)cc1[N+](=O)[O-]` registered a z-score of 0.224.

Compound `CCCNc1cc(C)c(C#N)c2nc3ccccc3n12` came in with a z-score of -1.34.

As to `CCN1CCN(C(=O)Nc2cccc3ccccc23)CC1`, the z-score is -0.222.

On to `CC(=O)NC1(C(F)(F)F)NC(=O)N(C2CCCCC2)C1=O` (configuration not stated), for which the z-score is -0.137.

As to `CCc1ccc(S(=O)(=O)c2n[nH]n3c2nc(=O)c2ccccc23)cc1`, the z-score is 0.475.

In the case of `CN(c1ccccc1)S(=O)(=O)c1ccc(NC(=S)NC(=O)c2ccccc2)cc1`, the z-score is 3.04 (active).

On to `CN1CC2=Cc3ccccc3OC23Oc2ccccc2C=C3C1`, for which the z-score was 2.01.

The compound `COc1ccccc1NC(=S)N(CCc1c(C)[nH]c2ccccc12)Cc1cccs1` gave a z-score of 0.381.

`Cn1c(SCC(=O)Nc2ccccc2)nnc1-c1ccc(NC(=O)CCc2ccccc2)cc1` displayed a z-score of -0.164.

`COc1ccc(Cn2c(-c3ccco3)nc3oc4ccccc4c(=O)c3c2=O)cc1` yielded a z-score of 0.403.

`CCNC(=O)CN(CCc1ccccc1)S(=O)(=O)c1ccc(OC)cc1`: the z-score is -0.329.

In turn, `COc1cccc(OCC(O)CN2C(C)CCCC2C)c1` (configuration not stated) displayed a z-score of 0.438.

`CCCc1cc(-c2n[nH]c(=S)n2CC(C)C)cs1`: the z-score is 4.16 (active).

Regarding `CCOc1cc2[nH]c(=O)n(CCCCC(=O)N3CCCCCC3)c(=O)c2cc1OCC`, the z-score is 2.21.

Consider `NC(=O)NC(=O)CSc1nc(C2CCCCC2)n(-c2ccccc2)n1`, for which the z-score amounted to -0.264.

With `Nc1n[nH]c(-c2ccccc2)n1`, the z-score amounted to 0.189.

For `COc1ccccc1NC(=O)c1ccc(NC(=O)COC(=O)CC(NC(=O)c2ccccc2Cl)c2ccccc2)cc1` (configuration not stated), the z-score was -0.112.

Turning to `O=C(N/N=C(/CC(=O)c1cccs1)C(F)(F)F)c1ccc(O)cc1`, the z-score was -0.828.

With `CCN1CCN(c2ccc(NC(=O)CCc3c(C)nc4c(-c5ccccc5)c(C)nn4c3C)cc2)CC1`, the z-score was 3.06 (active).

As to `Cc1ccc(-c2csc3nc[nH]c(=S)c23)cc1C`, the z-score was 15.9 (active).

As for `CC(/C=N/NC(=O)c1cc(-c2ccccc2)nc2ccccc12)=C\c1ccco1`, the z-score came out at -0.0414.

On to `C=CCn1c(SCc2c(F)c(F)c(F)c(F)c2F)nc(O)cc1=O`, for which the z-score was -0.151.

Regarding `C=CCNC(=S)NNC(=O)COc1c(Cl)cc(Cl)cc1Cl`, the z-score came to 0.71.

For the compound `C=CCNC(=S)NNC(=O)c1cccc(Br)c1`, the z-score is -0.0521.

`COc1ccc(S(=O)(=O)N[C@@H](Cc2ccc(Cl)cc2)C(=O)N2CC[C@@]3(O)CCCC[C@H]3C2)cc1` displayed a z-score of -0.0964.

For the compound `CCN1C(=O)/C(=C2/Sc3ccc(OC)cc3N2C)SC1=Nc1ccc(C(C)=O)cc1`, the z-score was -0.0997.
